Test results from PubChem BioAssay (NCATS).
“And” between values parts separate entries of the source, which are not always exact repeats. Equal entries are not always repeated. Inconclusive results are not listed. A number with no mark means an inactive call. Calls come from the whole dose curve; as a rule, active = well fitted curve in the direction sought with a large enough effect; inconclusive = small, poorly fitted or top-dose-only effect, or another doubt; inactive = no such curve, though single readings can be large or run the other way.

Experiment: qHTS Assay for Identifying Gametocytocidal Compounds (AID 743244);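 note: actives lower the fluorescent signal which means gametocytes are killed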
Conditions: P. falciparum 3D7 stage III-V gametocytes, alamarBlue, 72 h; max response: hits give low values
How it was run: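 Fluorescence at Ex 525/Em 598 nm, recorded 24 h after alamarBlue addition, reports residual metabolic activity of 3D7 gametocytes (stages III–V) following 72 h compound exposure at 37 °C, 5% CO2.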
% is set by controls: 0 for no effect and ±100 for the full control effect.

Row | Structure (SMILES) | max response
1 | NS(=O)(=O)c1cc2c(cc1C(F)(F)F)NC(Cc1ccccc1)NS2(=O)=O (stereo not given) | 5.19%
2 | COc1ccc2cc1Oc1cc3c(cc1OC)CC[N+](C)(C)[C@H]3Cc1ccc(cc1)Oc1c(OC)c(OC)cc3c1[C@@H](C2)[N+](C)(C)CC3 | -8.04%
3 | OCC(O)CN1CCN(c2ccccc2)CC1 (stereo not given) | -0.192%
4 | CN1CCC[C@@H]1Cc1c[nH]c2ccc(CCS(=O)(=O)c3ccccc3)cc12 | -0.49%
5 | N[C@@H](CSCCCO)C(=O)O | -2.32%
6 | C/C(=C(\CCOP(=O)(O)O)SC(=O)c1ccccc1)N(C=O)Cc1cnc(C)nc1N | 7.95%
7 | N[C@@H](CSSC[C@H](N)C(=O)O)C(=O)O | 13.6%
8 | CCN(CC)C(=O)Nc1ccc(OCC(O)CNC(C)(C)C)c(C(C)=O)c1 (stereo not given) | -3.18%
9 | O=c1[nH]c(=O)c2[nH]c(=O)[nH]c2[nH]1 | 19.7% and 9.73%
10 | O=C1OC(OC(=O)c2cccnc2Nc2cccc(C(F)(F)F)c2)c2ccccc21 (stereo not given) | 9.12%
11 | CCCCC/C(C=O)=C\c1ccccc1 | 8.31%
12 | Cc1cccc(C)c1NC(=O)CN(CC(=O)O)CC(=O)O | -6.34%
13 | CC1(C)OC(=O)NC1=O | 2.42%
14 | CN1CCOC(c2ccccc2)c2ccccc2C1 (stereo not given) | -7.73%
15 | COc1ccc2c(c1)C(=O)N(CCc1ccc(S(=O)(=O)NC(=O)NC3CCCCC3)cc1)C(=O)C2(C)C | 22.2%
16 | CC(=O)Nc1ccc(/C=N/NC(N)=S)cc1 | -6.31% and 5.4%
17 | CC(COc1ccccc1)NC(C)C(O)c1ccc(O)cc1 (stereo not given) | 25.2%
18 | CC(=O)NC(Cc1ccccc1)C(=O)O (stereo not given) | -1.78%

Row | Structure (SMILES) | max response
19 | c1ccc(CN(CC2=NCCN2)c2ccccc2)cc1 | -10.1%
20 | CN(N=O)C(=O)N[C@@H]1[C@@H](O)[C@H](O)[C@@H](CO)O[C@@H]1O | 5.26%
21 | CCN(CC)CCSC(=O)C(c1ccccc1)c1ccccc1 | -11.9%
22 | O=c1cc[nH]c(=O)[nH]1 | 17%
23 | C=CCn1c(=O)n([C@@H]2O[C@H](CO)[C@@H](O)[C@H]2O)c2nc(N)[nH]c(=O)c21 | 7.63%
24 | Cc1cc(C(C#N)c2ccc(Cl)cc2)c(Cl)cc1NC(=O)c1cc(I)cc(I)c1O (stereo not given) | 0.496%
25 | c1ccc2c(CC3=NCCN3)cccc2c1 | 1.75% and 3.04% and -11%
26 | NC(=O)NC(=O)Cc1ccccc1 | 3.39%
27 | O=C(O)COc1nn(Cc2ccccc2)c2ccccc12 | 49.6%
28 | CC(=O)Oc1ccc(C2(c3ccc(OC(C)=O)cc3)C(=O)Nc3ccccc32)cc1 | -4.55% and 20.8%
29 | CC/C=C(\C(=O)N[C@@H]1C(=O)N2C(C(=O)OCOC(=O)C(C)(C)C)=C(COC(N)=O)CS[C@H]12)c1csc(N)n1 | 11.6% and -14.5%
30 | CCC(=O)Nc1ccc(O)cc1 | 7.2%
31 | O=S(=O)(O)c1cc(I)c(O)c2ncccc12 | 5.64%
32 | OCC(CO)N[C@H]1C[C@](O)(CO)[C@@H](O)[C@H](O)[C@H]1O | 7.19%
33 | COc1cc(C)c(Cc2cnc(N)nc2N)cc1OC | -2.96%
34 | O=C(O)c1ccccc1-c1ccc(C(F)(F)F)cc1 | -6.58%
35 | C[C@@H]1CN(c2c(F)c(F)c3c(=O)c(C(=O)O)cn(C4CC4)c3c2F)C[C@H](C)N1 | 12.6%
